The results in this text go back to article PMC11006913.

Assay in all cases: PBM; 200 nM protein, PBS
Holding throughout (conditions): dsDNA, one strand shown

The target in assay [1] is HOXB4 (Homo sapiens, UniProt P17483 148-234).
Assay [2] addresses HOXB4 (Homo sapiens, UniProt P17483 148-234, V174I).
Assay [3] has as its target ALX1 (Homo sapiens, UniProt Q15699 118-204, L144V).
For assay [4], the target named is ALX1 (Homo sapiens, UniProt Q15699 118-204, L144R).
The target of assay [5] is ALX1 (Homo sapiens, UniProt Q15699 118-204).
ALX1 (Homo sapiens, UniProt Q15699 118-204), sequence (Q15699 118-204): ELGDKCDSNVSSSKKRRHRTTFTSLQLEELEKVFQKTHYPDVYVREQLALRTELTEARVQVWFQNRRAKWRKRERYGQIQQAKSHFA
Assay [6] concerns the target MSX2 (Homo sapiens, UniProt P35548 130-214, R199I).
The target of assay [7] is MSX2 (Homo sapiens, UniProt P35548 130-214).
MSX2 (Homo sapiens, UniProt P35548 130-214), sequence (P35548 130-214): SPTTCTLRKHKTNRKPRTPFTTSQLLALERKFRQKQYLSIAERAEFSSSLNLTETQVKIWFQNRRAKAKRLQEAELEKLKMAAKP
For assay [8], the target named is MSX2 (Homo sapiens, UniProt P35548 130-214, F161Y).
MSX2 (Homo sapiens, UniProt P35548 130-214, F161Y), sequence (P35548 130-214 F161Y): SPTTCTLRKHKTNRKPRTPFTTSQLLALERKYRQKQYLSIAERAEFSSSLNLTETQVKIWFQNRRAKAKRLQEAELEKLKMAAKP
For assay [9], the target named is ALX3 (Homo sapiens, UniProt O95076 139-225, N203Q).
ALX3 (Homo sapiens, UniProt O95076 139-225, N203Q), sequence (O95076 139-225 N203Q): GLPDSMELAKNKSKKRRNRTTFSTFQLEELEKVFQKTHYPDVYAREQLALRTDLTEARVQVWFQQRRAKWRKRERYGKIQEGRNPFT
In assay [10] the target is HOXD13 (Homo sapiens, UniProt P35453 263-343, T313R).
HOXD13 (Homo sapiens, UniProt P35453 263-343, T313R), sequence (P35453 263-343 T313R): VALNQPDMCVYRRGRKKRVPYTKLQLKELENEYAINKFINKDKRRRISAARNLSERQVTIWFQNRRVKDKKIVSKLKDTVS
For assay [11], the target named is HOXD13 (Homo sapiens, UniProt P35453 263-343).
HOXD13 (Homo sapiens, UniProt P35453 263-343), sequence (P35453 263-343): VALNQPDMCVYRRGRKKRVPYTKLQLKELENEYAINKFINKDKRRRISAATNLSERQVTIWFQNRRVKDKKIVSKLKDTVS
Assay [12] concerns the target ALX3 (Homo sapiens, UniProt O95076 139-225).
Assay [13] deals with ALX3 (Homo sapiens, UniProt O95076 139-225, L168Q).
ALX3 (Homo sapiens, UniProt O95076 139-225, L168Q), sequence (O95076 139-225 L168Q): as the sequence (O95076 139-225 N203Q) above, with L30Q, Q65N counted along it
For assay [14], the target named is HOXD13 (Homo sapiens, UniProt P35453 263-343, T313A).
HOXD13 (Homo sapiens, UniProt P35453 263-343, T313A), sequence (P35453 263-343 T313A): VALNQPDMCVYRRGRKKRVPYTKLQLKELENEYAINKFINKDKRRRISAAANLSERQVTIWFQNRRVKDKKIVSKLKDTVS
Assay [15] addresses ALX3 (Homo sapiens, UniProt O95076 139-225, L168V).
Assay [16] concerns the target ALX3 (Homo sapiens, UniProt O95076 139-225, N203S).
In assay [17] the target is VAX1 (Homo sapiens, UniProt Q5SQQ9 86-172).
VAX1 (Homo sapiens, UniProt Q5SQQ9 86-172), sequence (Q5SQQ9 86-172): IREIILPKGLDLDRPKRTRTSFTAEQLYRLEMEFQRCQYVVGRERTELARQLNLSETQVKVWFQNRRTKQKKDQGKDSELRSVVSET
Assay [18] addresses VAX1 (Homo sapiens, UniProt Q5SQQ9 86-172, T142I).
Assay [19] addresses VAX1 (Homo sapiens, UniProt Q5SQQ9 86-172, K157R).
The target of assay [20] is PROP1 (Homo sapiens, UniProt O75360 56-141).
PROP1 (Homo sapiens, UniProt O75360 56-141), sequence (O75360 56-141): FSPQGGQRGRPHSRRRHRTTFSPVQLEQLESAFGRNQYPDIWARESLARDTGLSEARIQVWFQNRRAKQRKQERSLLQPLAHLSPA
Assay [21] addresses PROP1 (Homo sapiens, UniProt O75360 56-141, R99H).
Assay [22] has as its target PROP1 (Homo sapiens, UniProt O75360 56-141, F88S).

HOXB4 (Homo sapiens, UniProt P17483 148-234, V174I), sequence (P17483 148-234 V174I): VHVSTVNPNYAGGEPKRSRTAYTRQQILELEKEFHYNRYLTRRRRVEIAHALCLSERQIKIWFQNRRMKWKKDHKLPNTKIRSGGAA
HOXB4 (Homo sapiens, UniProt P17483 148-234), sequence (P17483 148-234): as the sequence (P17483 148-234 V174I) above, with I27V counted along it
MSX2 (Homo sapiens, UniProt P35548 130-214, R199I), sequence (P35548 130-214 R199I): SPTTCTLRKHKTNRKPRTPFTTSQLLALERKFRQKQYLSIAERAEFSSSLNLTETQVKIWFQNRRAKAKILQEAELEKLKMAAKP
ALX1 (Homo sapiens, UniProt Q15699 118-204, L144V), sequence (Q15699 118-204 L144V): as the sequence (Q15699 118-204) above, with L27V counted along it
ALX1 (Homo sapiens, UniProt Q15699 118-204, L144R), sequence (Q15699 118-204 L144R): as the sequence (Q15699 118-204) above, with L27R counted along it
VAX1 (Homo sapiens, UniProt Q5SQQ9 86-172, K157R), sequence (Q5SQQ9 86-172 K157R): as the sequence (Q5SQQ9 86-172) above, with K72R counted along it
ALX3 (Homo sapiens, UniProt O95076 139-225, N203S), sequence (O95076 139-225 N203S): as the sequence (O95076 139-225 N203Q) above, with Q65S counted along it
PROP1 (Homo sapiens, UniProt O75360 56-141, F88S), sequence (O75360 56-141 F88S): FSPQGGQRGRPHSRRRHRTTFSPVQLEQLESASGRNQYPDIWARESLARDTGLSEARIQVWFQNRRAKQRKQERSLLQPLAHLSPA
PROP1 (Homo sapiens, UniProt O75360 56-141, R99H), sequence (O75360 56-141 R99H): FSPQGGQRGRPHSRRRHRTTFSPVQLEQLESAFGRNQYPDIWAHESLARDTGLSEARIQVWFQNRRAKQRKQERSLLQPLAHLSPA
ALX3 (Homo sapiens, UniProt O95076 139-225), sequence (O95076 139-225): as the sequence (O95076 139-225 N203Q) above, with Q65N counted along it
ALX3 (Homo sapiens, UniProt O95076 139-225, L168V), sequence (O95076 139-225 L168V): as the sequence (O95076 139-225 N203Q) above, with L30V, Q65N counted along it
VAX1 (Homo sapiens, UniProt Q5SQQ9 86-172, T142I), sequence (Q5SQQ9 86-172 T142I): as the sequence (Q5SQQ9 86-172) above, with T57I counted along it

As to CACGAGCC, the binding signal is 7.81 upbm affinity estimate (log intensity, higher = more binding, comparable within an allelic series) in assay [1] and 7.69 upbm affinity estimate (log intensity, higher = more binding, comparable within an allelic series) in assay [2].

Turning to CGGGATGC, the binding signal was 7.47 upbm affinity estimate (log intensity, higher = more binding, comparable within an allelic series) in assay [1]; 7.57 upbm affinity estimate (log intensity, higher = more binding, comparable within an allelic series) in [2]; 6.54 upbm affinity estimate (log intensity, higher = more binding, comparable within an allelic series) in assay [3]; 6.46 upbm affinity estimate (log intensity, higher = more binding, comparable within an allelic series) in assay [4]; 6.51 upbm affinity estimate (log intensity, higher = more binding, comparable within an allelic series) in assay [5].

ATAAAGTA: the binding signal is 10.5 upbm affinity estimate (log intensity, higher = more binding, comparable within an allelic series) in [1] and 10.6 upbm affinity estimate (log intensity, higher = more binding, comparable within an allelic series) in assay [2].

Turning to GCGCGGGA, the binding signal in [1] was 7.68 upbm affinity estimate (log intensity, higher = more binding, comparable within an allelic series); in assay [2], 7.49 upbm affinity estimate (log intensity, higher = more binding, comparable within an allelic series); in assay [6], 9.54 upbm affinity estimate (log intensity, higher = more binding, comparable within an allelic series); in assay [7], 9.49 upbm affinity estimate (log intensity, higher = more binding, comparable within an allelic series); in assay [8], 9.51 upbm affinity estimate (log intensity, higher = more binding, comparable within an allelic series).

Take CAGCGGAC: the binding signal in assay [1] is 7.6 upbm affinity estimate (log intensity, higher = more binding, comparable within an allelic series); in assay [2] it was 7.43 upbm affinity estimate (log intensity, higher = more binding, comparable within an allelic series).

In the case of ATTAGTTG, the binding signal in assay [1] is 11.2 upbm affinity estimate (log intensity, higher = more binding, comparable within an allelic series); in assay [2], 11.5 upbm affinity estimate (log intensity, higher = more binding, comparable within an allelic series).

For AGCCGCGG, the binding signal in assay [1] was 7.58 upbm affinity estimate (log intensity, higher = more binding, comparable within an allelic series); in assay [2], 7.46 upbm affinity estimate (log intensity, higher = more binding, comparable within an allelic series).

Consider ATCTATAA, for which the binding signal in assay [1] was 11 upbm affinity estimate (log intensity, higher = more binding, comparable within an allelic series); in assay [2] it was 11.1 upbm affinity estimate (log intensity, higher = more binding, comparable within an allelic series).

Consider GGAGTAAA, for which the binding signal was 9.68 upbm affinity estimate (log intensity, higher = more binding, comparable within an allelic series) in assay [1] and 9.73 upbm affinity estimate (log intensity, higher = more binding, comparable within an allelic series) in assay [2].

As to CTCCCGGC, the binding signal in [1] was 7.38 upbm affinity estimate (log intensity, higher = more binding, comparable within an allelic series); in [2] it was 7.56 upbm affinity estimate (log intensity, higher = more binding, comparable within an allelic series); in assay [9], 7.65 upbm affinity estimate (log intensity, higher = more binding, comparable within an allelic series); in [10] it was 9.46 upbm affinity estimate (log intensity, higher = more binding, comparable within an allelic series); in assay [11], 9.39 upbm affinity estimate (log intensity, higher = more binding, comparable within an allelic series); in assay [12] it was 7.57 upbm affinity estimate (log intensity, higher = more binding, comparable within an allelic series). In addition, the binding signal in assay [13] is 7.75 upbm affinity estimate (log intensity, higher = more binding, comparable within an allelic series); in assay [14] it was 9.4 upbm affinity estimate (log intensity, higher = more binding, comparable within an allelic series); in [15], 7.74 upbm affinity estimate (log intensity, higher = more binding, comparable within an allelic series); in assay [16] it was 7.67 upbm affinity estimate (log intensity, higher = more binding, comparable within an allelic series).

Consider ATAAGCGC, for which the binding signal in [1] is 9.9 upbm affinity estimate (log intensity, higher = more binding, comparable within an allelic series); in assay [2], 10 upbm affinity estimate (log intensity, higher = more binding, comparable within an allelic series).

As to CATCAGCG, the binding signal was 10.1 upbm affinity estimate (log intensity, higher = more binding, comparable within an allelic series) in [1] and 10.3 upbm affinity estimate (log intensity, higher = more binding, comparable within an allelic series) in assay [2].

Turning to CGGGAAAG, the binding signal is 7.44 upbm affinity estimate (log intensity, higher = more binding, comparable within an allelic series) in [1]; 7.56 upbm affinity estimate (log intensity, higher = more binding, comparable within an allelic series) in assay [2]; 6.35 upbm affinity estimate (log intensity, higher = more binding, comparable within an allelic series) in [3]; 6.49 upbm affinity estimate (log intensity, higher = more binding, comparable within an allelic series) in [4]; 7.08 upbm affinity estimate (log intensity, higher = more binding, comparable within an allelic series) in assay [17]; 7.2 upbm affinity estimate (log intensity, higher = more binding, comparable within an allelic series) in assay [18]. The binding signal is 6.44 upbm affinity estimate (log intensity, higher = more binding, comparable within an allelic series) in assay [5] and 7.08 upbm affinity estimate (log intensity, higher = more binding, comparable within an allelic series) in [19].

Turning to CGCCGACG, the binding signal in assay [1] was 7.65 upbm affinity estimate (log intensity, higher = more binding, comparable within an allelic series); in assay [2], 7.86 upbm affinity estimate (log intensity, higher = more binding, comparable within an allelic series).

With CTGGCGAC, the binding signal is 7.56 upbm affinity estimate (log intensity, higher = more binding, comparable within an allelic series) in assay [1] and 7.45 upbm affinity estimate (log intensity, higher = more binding, comparable within an allelic series) in assay [2].

In the case of CGGGCTGC, the binding signal in assay [1] is 7.97 upbm affinity estimate (log intensity, higher = more binding, comparable within an allelic series); in [2], 7.82 upbm affinity estimate (log intensity, higher = more binding, comparable within an allelic series); in assay [6], 9.39 upbm affinity estimate (log intensity, higher = more binding, comparable within an allelic series); in [7] it was 9.57 upbm affinity estimate (log intensity, higher = more binding, comparable within an allelic series); in assay [20], 6.7 upbm affinity estimate (log intensity, higher = more binding, comparable within an allelic series); in [21] it was 6.83 upbm affinity estimate (log intensity, higher = more binding, comparable within an allelic series). In addition, the binding signal in assay [22] was 6.68 upbm affinity estimate (log intensity, higher = more binding, comparable within an allelic series); in [8] it was 9.57 upbm affinity estimate (log intensity, higher = more binding, comparable within an allelic series).

As for CCGGTGAG, the binding signal was 7.55 upbm affinity estimate (log intensity, higher = more binding, comparable within an allelic series) in [1] and 7.62 upbm affinity estimate (log intensity, higher = more binding, comparable within an allelic series) in assay [2].

AATACAAG: the binding signal is 9.55 upbm affinity estimate (log intensity, higher = more binding, comparable within an allelic series) in assay [1] and 9.49 upbm affinity estimate (log intensity, higher = more binding, comparable within an allelic series) in assay [2].

Regarding CATTTGCG, the binding signal is 10.6 upbm affinity estimate (log intensity, higher = more binding, comparable within an allelic series) in [1] and 10.8 upbm affinity estimate (log intensity, higher = more binding, comparable within an allelic series) in [2].

As to AGAAATAA, the binding signal in assay [1] is 10.1 upbm affinity estimate (log intensity, higher = more binding, comparable within an allelic series); in assay [2], 10.1 upbm affinity estimate (log intensity, higher = more binding, comparable within an allelic series).
